# From PubChem BioAssay (Tox21)
# A number with no mark means an inactive call. Inconclusive results are not listed. Where a call stands in place of a potency, no number is given. Calls of active or inactive are those of the source. Unless noted, the call rests on the fitted dose curve.
# Legend:
# [1] = Nuclear factor erythroid 2-related factor 2/antioxidant responsive element (Nrf2/ARE) small molecule agonists: qHTS cell viability counter screen in human keratinocytes (AID 1919968; active means well fitted curve in the direction sought with a large enough effect in the repeat runs; an effect the other way counts as inactive or inconclusive; further: nearly all actives have a fitted effect of over 55% in size)
# Procedure, shortened: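 In human HaCaT keratinocytes stably expressing an ARE-driven luciferase, compound exposure lasted 23 h at 37 C under 5% CO2. Viable cells are quantified with a protease-based fluorogenic reagent (CellTiter-Fluor) read 1 h after addition.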
# [2] = Nuclear factor erythroid 2-related factor 2/antioxidant responsive element (Nrf2/ARE) small molecule agonists: luciferase reporter gene qHTS assay in human keratinocytes (AID 1919969); further: nearly all actives have a fitted effect of over 35% in size
# [3] = target: Gonadotropin-releasing hormone receptor (Homo sapiens) (UniProt P30968); assay: Human gonadotropin-releasing hormone receptor (GnRHR) small molecule agonists, calcium flux assay in GnRHR-HEK293 cells (AID 1920063); further: nearly all actives have a fitted effect of over 35% in size
# Gonadotropin-releasing hormone receptor (Homo sapiens), sequence (P30968 whole entry, looked up): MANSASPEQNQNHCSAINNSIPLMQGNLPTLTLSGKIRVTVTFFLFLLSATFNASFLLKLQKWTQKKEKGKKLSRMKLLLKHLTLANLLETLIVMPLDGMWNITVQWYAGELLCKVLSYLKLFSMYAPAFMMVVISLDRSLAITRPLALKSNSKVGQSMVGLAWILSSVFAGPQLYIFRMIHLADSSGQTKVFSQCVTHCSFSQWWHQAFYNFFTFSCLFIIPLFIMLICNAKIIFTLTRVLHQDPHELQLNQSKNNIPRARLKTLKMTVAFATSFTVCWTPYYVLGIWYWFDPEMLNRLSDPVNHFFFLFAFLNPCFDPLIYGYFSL
# Procedure, shortened: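 Intracellular calcium rise is the read-out: engineered human GnRHR HEK293 cells, dye-loaded, are exposed to DMSO-dissolved compounds and fluorescence at Ex/Em 480/540 is tracked for 3 min.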
# [4] = target: KiSS-1 receptor (Homo sapiens) (UniProt Q969F8); assay: Human kisspeptin (KISS1R) small molecule agonists, calcium flux assay in KISS1R-HEK293 cells (AID 1920064; active means well fitted curve in the direction sought with a large enough effect in the repeat runs; an effect the other way counts as inactive or inconclusive)
# KiSS-1 receptor (Homo sapiens), sequence (Q969F8 whole entry, looked up): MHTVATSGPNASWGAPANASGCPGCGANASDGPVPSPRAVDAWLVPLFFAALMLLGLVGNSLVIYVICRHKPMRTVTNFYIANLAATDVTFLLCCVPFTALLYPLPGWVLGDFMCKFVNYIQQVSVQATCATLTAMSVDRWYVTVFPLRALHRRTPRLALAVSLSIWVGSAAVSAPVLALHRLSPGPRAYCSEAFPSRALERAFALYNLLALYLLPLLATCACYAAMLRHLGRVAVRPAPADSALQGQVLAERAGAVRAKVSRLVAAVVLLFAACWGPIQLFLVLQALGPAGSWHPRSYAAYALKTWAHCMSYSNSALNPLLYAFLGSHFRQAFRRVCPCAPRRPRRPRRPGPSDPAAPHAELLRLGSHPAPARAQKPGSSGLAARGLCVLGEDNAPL
# Procedure, shortened: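 Concentration-response testing used 15 concentrations in triplicate on human KISS1R-expressing HEK293 cells. Calcium-dependent fluorescence (Ex/Em 480/540) was followed kinetically for 3 min after compound transfer.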
# [5] = G protein-coupled receptor (GPCR) small molecule agonists, calcium flux assay: HEK293 wild type cell line counter screen (AID 1920065)
# Procedure, shortened: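 Fluorescence intensity signals activation. After overnight (18 h) culture and a 1 h calcium dye load at 37 C, compounds are added by pin tool and the plate read at 480/540 nm for 3 min in 1 s steps.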
# [6] = p53 small molecule agonists, cell-based qHTS assay with human liver microsomes: qHTS cell viability counter screen (AID 1963579); further: nearly all actives have a fitted effect of over 45% in size
# Procedure, shortened: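 Seed p53RE-bla cells at 4,000 per well; incubate 5 h at 37 C; add compound, human liver microsomes and NADPH; incubate 16 h at 37 C; add CellTiter-Glo; after 30 min at room temperature, read luminescence.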
# [7] = p53 small molecule agonists, cell-based qHTS assay with rat liver microsomes: qHTS cell viability counter screen (AID 1963580); further: nearly all actives have a fitted effect of over 45% in size
# Procedure, shortened: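 Counter screen for cytotoxicity under metabolic activation: rat liver microsomes and NADPH, 0.5 mg/mL final each, added with compounds to p53RE-bla HCT-116 cells; 16 h at 37 C, then ATP luminescence read.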
# [8] = p53 small molecule agonists, cell-based qHTS assay: qHTS cell viability counter screen (AID 1963581); further: nearly all actives have a fitted effect of over 45% in size
# Procedure, shortened: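 Luminescence from CellTiter-Glo, reflecting ATP content, serves as the cytotoxicity measure; it is taken after the 2 h reporter substrate step in HCT-116 p53RE-bla cells dosed for 16 h at 37 C.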
# [9] = target: 5-hydroxytryptamine receptor 2A (Homo sapiens) (UniProt P28223); assay: 5-hydroxytryptamine receptor 2A (HTR2A) small molecule antagonists, cell-based qHTS assay (AID 1963586); further: nearly all actives have a fitted effect of over 45% in size
# 5-hydroxytryptamine receptor 2A (Homo sapiens), sequence (P28223 whole entry, looked up): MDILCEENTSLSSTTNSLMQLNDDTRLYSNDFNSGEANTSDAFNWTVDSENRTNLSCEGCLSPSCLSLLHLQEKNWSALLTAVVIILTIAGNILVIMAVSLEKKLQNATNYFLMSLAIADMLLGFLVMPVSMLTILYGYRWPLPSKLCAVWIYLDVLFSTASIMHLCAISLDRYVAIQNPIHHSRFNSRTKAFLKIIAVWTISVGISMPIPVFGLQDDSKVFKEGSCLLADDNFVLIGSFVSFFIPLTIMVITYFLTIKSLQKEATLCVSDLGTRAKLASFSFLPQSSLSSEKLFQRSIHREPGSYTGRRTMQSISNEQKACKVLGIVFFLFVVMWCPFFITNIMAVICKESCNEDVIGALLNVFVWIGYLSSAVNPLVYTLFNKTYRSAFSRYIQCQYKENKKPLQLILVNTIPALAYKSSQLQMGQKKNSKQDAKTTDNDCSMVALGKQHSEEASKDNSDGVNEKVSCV
# Procedure, shortened: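 CHO cells stably expressing human HTR2A were plated for 18 h at 37 C, then loaded with calcium dye for 1 h. Compounds were preincubated 5 min at room temperature before DOI (4 nM solution) was added. Kinetic fluorescence was read for 3 min.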
# [10] = target: 5-hydroxytryptamine receptor 2A (Homo sapiens) (UniProt P28223); assay: 5-hydroxytryptamine receptor 2A (HTR2A) small molecule agonists, cell-based qHTS assay (AID 1963587); further: nearly all actives have a fitted effect of over 30% in size
# Procedure, shortened: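 HTR2A-CHO cells, plated 18 h at 37 C/5% CO2, dye-loaded 1 h at 37 C; compounds in DMSO added by pin tool (agonist mode). Intracellular calcium flux read as kinetic fluorescence on FDSS over 2 min at 1 s intervals.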
# [11] = target: Muscarinic acetylcholine receptor M1 (Homo sapiens) (UniProt P11229); assay: Cholinergic receptor muscarinic 1 (CHRM1) small molecule antagonists, cell-based qHTS assay (AID 1963588); further: nearly all actives have a fitted effect of over 40% in size; further: potency means the concentration at half of the fitted maximal effect
# Muscarinic acetylcholine receptor M1 (Homo sapiens), sequence (P11229 whole entry, looked up): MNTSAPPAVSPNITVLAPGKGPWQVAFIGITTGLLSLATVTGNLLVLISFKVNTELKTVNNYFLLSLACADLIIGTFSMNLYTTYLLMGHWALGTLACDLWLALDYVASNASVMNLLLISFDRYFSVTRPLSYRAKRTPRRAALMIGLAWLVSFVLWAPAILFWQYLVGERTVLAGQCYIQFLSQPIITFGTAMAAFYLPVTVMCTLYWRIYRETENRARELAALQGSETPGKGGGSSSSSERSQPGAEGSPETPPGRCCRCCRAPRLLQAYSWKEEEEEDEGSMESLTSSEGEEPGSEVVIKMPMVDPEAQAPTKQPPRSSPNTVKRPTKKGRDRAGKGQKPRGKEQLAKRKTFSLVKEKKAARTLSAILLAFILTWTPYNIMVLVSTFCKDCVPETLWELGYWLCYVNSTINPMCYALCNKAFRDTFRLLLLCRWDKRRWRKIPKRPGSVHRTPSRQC
# Procedure, shortened: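 Compounds were tested at 15 concentrations in three independent runs. Dye-loaded CHRM1-CHO cells were exposed 5 min at room temperature before stimulation by acetylcholine added at 50nM. Intracellular calcium was read kinetically on FDSS for 3 min.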
# [12] = target: Muscarinic acetylcholine receptor M1 (Homo sapiens) (UniProt P11229); assay: Cholinergic receptor muscarinic 1 (CHRM1) small molecule agonists, cell-based qHTS assay (AID 1963589); further: nearly all actives have a fitted effect of over 35% in size
# Procedure, shortened: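 Fluorescent calcium dye reports M1 activation in stably transfected CHO cells. Compounds, 15 concentrations, added after 1 h dye loading at 37 C; kinetic reading at 1 sec intervals.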
# [13] = cAMP Responsive Elements (CRE) small molecule agonists, cell-based qHTS assay (AID 1963590)
# Procedure, shortened: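 Compound exposure lasted 3 h at 37 C/5% CO2 in CRE-bla HEK 293T cells grown in assay medium with 10% dialyzed FBS and 25 mM HEPES. Reporter signal came from LiveBLAzer B/G FRET substrate, 2 h, room temperature.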
# [14] = cAMP Responsive Elements (CRE) small molecule antagonists, cell-based qHTS assay (AID 1963591; active means well fitted inhibition curve with a large enough effect in the signal ratio in the repeat runs, not every such curve was filed as active; the % refers to the signal ratio)
# Procedure, shortened: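 Stimulation used NKH477 at a final 0.25 uM for 3 h in compound-treated CRE-bla HEK293T cells, seeded 18 h beforehand. Reporter activity was measured with LiveBLAzer B/G FRET substrate after 2 h at room temperature.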
# [15] = target: Beta-2 adrenergic receptor (Homo sapiens) (UniProt P07550); assay: Adrenergic beta2 receptor (ADRB2) small molecule antagonists, cell-based qHTS assay (AID 1963592); further: series mostly up to about 92 µM; nearly all actives have a fitted effect of over 50% in size
# Beta-2 adrenergic receptor (Homo sapiens), sequence (P07550 whole entry, looked up): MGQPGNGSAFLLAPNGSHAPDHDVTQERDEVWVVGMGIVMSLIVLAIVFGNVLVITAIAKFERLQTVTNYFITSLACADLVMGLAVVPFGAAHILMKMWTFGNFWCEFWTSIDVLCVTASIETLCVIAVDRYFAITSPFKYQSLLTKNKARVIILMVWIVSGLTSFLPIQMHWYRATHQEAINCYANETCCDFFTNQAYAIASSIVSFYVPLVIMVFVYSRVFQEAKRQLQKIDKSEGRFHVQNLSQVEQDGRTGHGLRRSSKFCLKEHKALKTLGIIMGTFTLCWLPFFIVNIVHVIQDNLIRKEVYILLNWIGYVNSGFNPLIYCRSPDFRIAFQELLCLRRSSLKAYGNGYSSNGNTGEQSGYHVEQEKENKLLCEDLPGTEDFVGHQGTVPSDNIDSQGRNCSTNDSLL
# Procedure, shortened: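 Assay format: CHO-ADRB2 cells, 18-20hr seeding at 37C/5% CO2, then compound plus 1nM isoproterenol agonist mix for 0.5hr RT. Homogeneous time-resolved fluorescence cAMP detection after 1hr, expressed as 665/615 nm ratio.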
# [16] = target: D(2) dopamine receptor (Homo sapiens) (UniProt P14416); assay: Dopamine D2 receptor (DRD2) small molecule agonists, cell-based qHTS assay (AID 1963594); further: nearly all actives have a fitted effect of over 35% in size
# D(2) dopamine receptor (Homo sapiens), sequence (P14416 whole entry, looked up): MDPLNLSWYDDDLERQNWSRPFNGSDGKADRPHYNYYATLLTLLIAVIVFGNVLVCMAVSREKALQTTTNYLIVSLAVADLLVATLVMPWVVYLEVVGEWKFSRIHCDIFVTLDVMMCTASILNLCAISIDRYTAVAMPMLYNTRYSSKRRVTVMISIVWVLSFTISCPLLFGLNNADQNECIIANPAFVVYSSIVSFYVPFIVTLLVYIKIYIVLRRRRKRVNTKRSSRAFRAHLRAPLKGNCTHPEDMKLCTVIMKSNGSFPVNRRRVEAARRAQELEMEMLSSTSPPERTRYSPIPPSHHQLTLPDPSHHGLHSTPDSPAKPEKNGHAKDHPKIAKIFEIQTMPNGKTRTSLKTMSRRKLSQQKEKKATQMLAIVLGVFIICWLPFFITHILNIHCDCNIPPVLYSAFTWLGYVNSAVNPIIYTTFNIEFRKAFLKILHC
# Procedure, shortened: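 HEK293 cells stably expressing DRD2 were cultured 24 h at 37 C, then given Ro20-1724 (0.1 mM final) and compounds for 10 min at room temperature. NKH477 (200nM) was then added for 30 min. cAMP was read by HTRF.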
# [17] = target: D(2) dopamine receptor (Homo sapiens) (UniProt P14416); assay: Dopamine D2 receptor (DRD2) small molecule antagonists, cell-based qHTS assay (AID 1963595; active means well fitted inhibition curve with a large enough effect in the signal ratio in the repeat runs, with a control signal flat; the % refers to the signal ratio)
# Procedure, shortened: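 Antagonist mode in DRD2-HEK293 cells: after compound addition with 0.1 mM Ro20-1724, cells received quinpirole (12 nM) and NKH477 (200 nM) for 30 min at room temperature; HTRF cAMP read after 1 h detection.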
# [18] = target: Beta-2 adrenergic receptor (Homo sapiens) (UniProt P07550); assay: Adrenergic beta2 receptor (ADRB2) small molecule agonists, cell-based qHTS assay (AID 1963593);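 further: CHO cells stably overexpressing human ADRB2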
# Procedure, shortened: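 CHO cells stably over-expressing ADRB2 were plated overnight at 37C, then dosed with compounds plus a stimulation mix containing 100uM IBMX and 25uM Ro-20-1724 for 0.5hr at room temperature. cAMP was measured by HTRF competition, 1hr.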
SMILES,Potency [1],Potency [2],Potency [3],Potency [4],Potency [5],Potency [6],Potency [7],Potency [8],Potency [9],Potency [10],Potency [11],Potency [12],Potency [13],Potency [14],Potency [15],Potency [16],Potency [17],Potency [18]
Cc1ccc(N)cc1S(=O)(=O)O,inactive,inactive,inactive,inactive,inactive,inactive,inactive,inactive,inactive,inactive,inactive,inactive,inactive,inactive,inactive,inactive,inactive,
COC(C)=O,inactive,inactive,inactive,inactive,inactive,inactive,inactive,inactive,inactive,inactive,inactive,inactive,inactive,inactive,inactive,inactive,inactive,
C=CCN(CC=C)CC=C,inactive,inactive,inactive,inactive,inactive,inactive,inactive,inactive,inactive,inactive,inactive,inactive,inactive,inactive,inactive,inactive,inactive,inactive
COc1ccc(OC)c(Cl)c1,inactive,inactive,inactive,inactive,inactive,inactive,inactive,inactive,inactive,inactive,inactive,inactive,inactive,inactive,inactive,inactive,inactive,inactive
CCCCCCOC(=O)CCCCCCCC(=O)OCCCCCC,inactive,inactive,inactive,inactive,inactive,inactive,inactive,inactive,inactive,inactive,inactive,inactive,inactive,inactive,inactive,inactive,inactive,inactive
CC1(C)C(=O)N(Cl)C(=O)N1Br,inactive,inactive,inactive,inactive,inactive,inactive,inactive,inactive,inactive,inactive,inactive,inactive,inactive,inactive,inactive,inactive,inactive,inactive
CCCCNc1ccc(C(=O)OCCN(CC)CC)cc1,inactive,inactive,inactive,inactive,inactive,inactive,inactive,inactive,inactive,inactive,3.26 µM (active),inactive,inactive,inactive,inactive,inactive,inactive,inactive
